USP17 inh = inhibitors of human USP17 deubiquitinase. Ubiquitin carboxyl-terminal hydrolase 17-like protein 5 (Homo sapiens), A8MUK1. 47,000 tested, 6.5% active. purified USP17, Ub-rhodamine cleavage fluorescence, 3 h. inhibition, % at 50 µM
USP30 block = inhibitors of human USP30 deubiquitinase. Ubiquitin carboxyl-terminal hydrolase 30 (Homo sapiens), Q70CQ3. purified USP30, Ub-rhodamine cleavage fluorescence. inhibition, % at 25 µM. 47,000 tested, 5.3% active. AID 1645860, 2021
Target sequence (Q70CQ3 whole entry, looked up): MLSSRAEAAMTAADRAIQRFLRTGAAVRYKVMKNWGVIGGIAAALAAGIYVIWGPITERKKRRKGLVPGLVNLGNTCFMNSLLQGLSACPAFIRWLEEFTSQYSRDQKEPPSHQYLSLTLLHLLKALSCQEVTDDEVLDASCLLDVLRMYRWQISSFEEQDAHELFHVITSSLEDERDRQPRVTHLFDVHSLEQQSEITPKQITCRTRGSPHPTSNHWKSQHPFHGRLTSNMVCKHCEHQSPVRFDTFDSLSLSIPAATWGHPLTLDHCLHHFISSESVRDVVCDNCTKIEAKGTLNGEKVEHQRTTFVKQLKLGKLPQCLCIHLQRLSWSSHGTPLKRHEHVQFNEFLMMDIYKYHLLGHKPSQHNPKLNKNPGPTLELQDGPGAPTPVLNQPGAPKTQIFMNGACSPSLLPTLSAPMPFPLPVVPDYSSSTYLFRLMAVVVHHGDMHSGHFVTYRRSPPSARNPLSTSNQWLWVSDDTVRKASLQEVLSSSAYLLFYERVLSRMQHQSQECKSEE
* = called active by the depositor; i = inactive; . = not tested or not shown. Only some compounds are listed: those with a hit (about 9.6% of all), similar ones and a draw of the others. No stated cut-off is given here; in the data, active means inhibition above about 30%; inactive means the rest.

SMILES	USP17 inh	USP30 block
CN1[C@@H](CCC(=O)N2CCC(O)CC2)CNC(=O)[C@@H]2[C@H]1CCN2Cc1ncc[nH]1	-61.4	-19.1
Cc1cccc(C(=O)Nc2c(C(=O)NCc3ccccn3)[nH]c3ccccc23)c1	-19.3	-26.0
CNC(=O)C1CN(C(=O)c2ccc3ccccc3n2)CC12CCCC2 (stereo not drawn)	2.0	21.6
COc1ccc2c(CNCCc3ccccc3)c(C(=O)O)n(Cc3ccc(F)cc3Cl)c2c1	-9.6	30.4*
Fc1ccc(Cn2cc(-c3noc(-c4ccccn4)n3)nn2)cc1	-19.1	1.7
COc1cccc(C(=O)N2CC(C)C(=O)Nc3ccccc32)c1 (stereo not drawn)	0.4	2.8
CCc1ccc(S(=O)(=O)c2cn(CC(=O)Nc3ccccc3)c3ccccc3c2=O)cc1	-26.0	-58.3
O=C(NCC12CC3CC(CC(C3)C1)C2)c1ccccc1F	-7.3	-43.8
CC(=O)Nc1ccc(Oc2ncnc3ccccc23)cc1	-5.9	-5.8
Cc1ccc2c(=O)cc(C(=O)Nc3ccnn3Cc3ccccc3)oc2c1	-7.2	-0.7
Cc1nc2c(nnn2C[C@H]2CCCN2C(=O)c2c(F)cccc2F)c(=O)[nH]1	-4.9	3.4
Cc1ccccc1OCc1nc2c3c(C)c(C)oc3ncn2n1	3.1	-33.6
CC(O)(CS(=O)(=O)Cc1ccccc1)C(=O)Nc1cccc(C(F)(F)F)c1 (stereo not drawn)	5.2	1.5
O=c1c2nnn(-c3ccccc3)c2ncn1Cc1cccc(F)c1	0.2	-44.8
CCc1ccc(C(=O)NCc2nc(C(=O)N3CCCC3)c(C)o2)cc1	-0.3	3.0
Cc1ccc2c(c1)-c1c(c(C(=O)N3CCN(c4ccccc4)CC3)nn1C)CS2	-193.5	i
Cc1ccc(C(C(=O)NC2CCCC2)N(Cc2ccccc2Cl)C(=O)c2ccco2)cc1 (stereo not drawn)	-14.4	20.5
CN(C)Cc1nc2ccccc2c(=O)n1Cc1cccc2ccccc12	5.0	19.1
Cc1cn2c3c(=O)[nH]c(=O)n(C)c3nc2n1-c1ccccc1	-10.1	7.2
Cc1cccc(NC(=O)c2cn(CC(=O)NC3CCCC3)c3nc(C)ccc3c2=O)c1	47.7*	0.2
O=C(O)c1ccc(C2Cc3c([nH]c(=O)[nH]c3=O)O2)cc1 (stereo not drawn)	23.9	75.0*
COc1ccc(-c2nnc(SC(C(=O)c3ccccc3)c3ccccc3)o2)cc1 (stereo not drawn)	29.0	-11.7
O=C(NC1CCCCC1)c1cccc(S(=O)(=O)N2CC(c3ccccc3)CC2=O)c1 (stereo not drawn)	14.5	30.9*
O=C(Nc1ccccc1)C1=CCN(Cc2ccccc2F)CC1	-4.6	-12.3
COc1ccc(-c2cc3nc([C@H](C)NC(=O)COc4cccc(F)c4)nn3cn2)cc1	16.9	28.3
SMILES	USP17 inh	USP30 block
Cc1cc(C)c(S(=O)(=O)N2CC(c3ccccc3)CC2=O)c(C)c1 (stereo not drawn)	1.0	5.7
NC(=O)c1cccc(-c2nccnc2C2CCCN(Cc3ccccn3)C2)c1 (stereo not drawn)	6.6	11.5
Fc1cc(F)c2[nH]cc(-c3nnnn3-c3ccc4ccccc4c3)c2c1	.	71.0*
Cc1c(C(=O)NCCCN2CCOCC2)oc2ccc3c(c12)C(=O)CC(C)(c1ccc(Cl)cc1)O3 (stereo not drawn)	9.8	18.7
CC(C)N1C(=O)C2COCCN2C(=O)c2cc3c(cc21)OCO3 (stereo not drawn)	36.9*	.
Cc1cc(NC(=O)CSc2nc3c(cnn3-c3ccc(F)cc3)c(=O)[nH]2)no1	1.6	21.2
O=S(=O)(c1ccc(-n2cnnn2)cc1)N1CCC2(CC1)OCCO2	2.5	18.1
CCOC(=O)c1ccc(NC(=O)Cn2cnc3c(nc4n3CCCCC4)c2=O)cc1	11.5	48.7*
COc1ccccc1N(C)S(=O)(=O)c1ccc(C(=O)Nc2cccc(-n3cnnn3)c2C)cc1	34.7*	28.2
CCOC(=O)c1c(C)nc2c(c1-c1ccccc1)C(=O)CC(C)(C)C2	0.7	29.0
COc1ccccc1CC(=O)N[C@@H](C)c1nc2cc(-c3ccccc3F)ncn2n1	-38.7	38.6*
COc1ccccc1-c1cc(CNCCN)n(Cc2ccc3ccccc3c2)n1	-12.6	44.5*
CCCCc1ccc(NC(=O)Nc2ccccc2C(=O)NCC2CC2)cc1	31.4*	27.4
Cc1cc(CCC2CN(C(=O)c3noc4c3CCCC4)CCO2)ncn1 (stereo not drawn)	-52.0	0.0
CCS(=O)(=O)N1C[C@H]2CC(OCc3ccccc3)C[C@H]2C1 (stereo partly drawn)	-17.8	-15.4
Cc1ccc(-c2cc(CNC(=O)c3ccccc3F)no2)cc1	8.0	4.8
COc1ccc(C(=O)Nc2ccc3c(c2)C(=O)N(C)c2ccccc2O3)cc1	6.5	3.8
CC(c1ccccc1)N(C(=O)c1ccccc1)C(C)(C)C (stereo not drawn)	11.8	18.5
COc1c(O)cc2cc(C)oc(=O)c2c1O	6.6	35.8*
CN1[C@@H](CCC(=O)N2CCN(c3ccccn3)CC2)CNC(=O)[C@@H]2[C@H]1CCN2Cc1ccc(O)cc1	-25.3	46.1*

Source: PubChem BioAssay (Buhrlage Lab, Dana-Farber Cancer Institute and Novartis Institutes for BioMedical Research (Cambridge, Mass))
